Measurements published in PubChem BioAssay AID1421 (Emory University Molecular Libraries Screening Center, 2008).
The whole screen tested about 1,300 compounds, of which about 140 (11%) were called active. No rule for the calls is given here. Not all results are given here. Potency and affinity values are given separately.

What follows are molecules tested against Prostaglandin E2 receptor EP2 subtype (Homo sapiens) (UniProt P43116) (assay: compounds shifting PGE2 potency at EP2 – cell-based, human EP2, PGE2 EC50 shift, dose response (AID 1421)). Conditions: EP2-expressing cells, PGE2 EC50 shift by compound; at 20 µM.
Sequence of Prostaglandin E2 receptor EP2 subtype (Homo sapiens) (P43116 whole entry, looked up): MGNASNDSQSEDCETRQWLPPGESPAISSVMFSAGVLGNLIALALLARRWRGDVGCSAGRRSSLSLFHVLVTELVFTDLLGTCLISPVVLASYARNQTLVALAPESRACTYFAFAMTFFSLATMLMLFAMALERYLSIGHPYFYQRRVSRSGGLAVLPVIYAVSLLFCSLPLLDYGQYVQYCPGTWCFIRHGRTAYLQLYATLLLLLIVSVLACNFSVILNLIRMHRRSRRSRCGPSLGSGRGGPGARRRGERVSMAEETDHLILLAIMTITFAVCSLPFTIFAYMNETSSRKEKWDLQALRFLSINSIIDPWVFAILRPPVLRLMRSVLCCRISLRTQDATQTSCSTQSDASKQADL

PGE2 EC50 with compound, inactive:
Cn1c(=O)c2c(nc(CN3CCN(c4ccccc4)CC3)n2Cc2c(F)cccc2Cl)n(C)c1=O 0.37 nM
CCn1c(=NC(=O)c2ccc(S(=O)(=O)N3CCOCC3)cc2)sc2cccc(OC)c21 1.76 nM
Cn1c(=O)c2c(nc(SCC(=O)N3CCc4ccccc4C3)n2C)n(C)c1=O 0.76 nM
COc1cccc(N=c2oc3c(C)ncc(CO)c3cc2C(=O)Nc2ccccc2OC)c1 0.96 nM
COc1cc2ccccc2cc1C(=O)NC(=S)Nc1cc(C(=O)O)ccc1C 58.1 nM
Cc1cc2cc3c(cc2nc1SCC(=O)OC(C)C)OCO3 0.21 nM
Cc1cc(SCC(=O)c2ccccc2)nc2ccccc12 1.19 nM
C=CCSc1nc(N(CC)CC)c2sccc2n1 0.61 nM
Cc1cccc(Cn2c(=O)n(Cc3ccco3)c(=O)c3ccccc32)c1 0.31 nM
O=c1c2ccccc2n(Cc2ccc(Cl)cc2)c(=O)n1Cc1ccco1 0.38 nM
CCOC(=O)c1sc2nccc(N(C)C)c2c1N=CNOCc1ccccc1 0.21 nM
c1ccn(-c2ncnc3sc4c(c23)CCCC4)c1 0.38 nM
CSc1nnc2c3ccccc3c3ccccc3c2n1 0.24 nM
Fc1ccccc1Nc1nc2c(s1)CCc1ccccc1-2 0.26 nM
C=C[C@@](C)(O)CCC1C(=C)C[C@H](O)C2C(C)(C)CCCC12C (stereo partly specified) 0.59 nM
COC(=O)CSc1nc(Cc2ccccc2)nc2ccccc12 0.17 nM
CCOC(=O)CSc1nc(Cc2ccccc2)nc2ccccc12 0.35 nM
CCN(Cc1cc(Cl)cc(C)c1O)Cc1c(O)ccc2ccccc12 0.73 nM
Cc1ccc(-c2cccc(C(=O)NCc3ccccc3)n2)c2ccccc12 0.42 nM
COC(=O)c1c(C)nc2ccccc2c1-c1ccccc1 0.22 nM
CCCn1c(C)nc2c(c1=O)c1nc3ccccc3nc1n2CCC1=CCCCC1 0.36 nM
O=C(Nc1cccc(Cl)c1N1CCCCC1)c1ccc2c(c1)OCCO2 0.26 nM
CCCCOc1ccccc1NC(=O)c1scc2c1OCCO2 0.31 nM
CCOC(=O)c1c(NC(=O)CSc2nnnn2CC)sc(C)c1C 0.73 nM
O=C(Nc1ccccc1)c1nn(-c2cccc(C(F)(F)F)c2)ccc1=O 0.1 nM
O=C(COc1ccccc1)Nc1ccccc1N1CCN(c2ccccc2)CC1 0.2 nM
O=C(Cc1ccccc1)Nc1ccccc1N1CCN(c2ccccc2)CC1 0.28 nM
CN(C)c1ncc(S(=O)(=O)c2ccccc2)c(-c2ccccc2Cl)n1 0.23 nM
O=C(CSc1nc2ccccc2o1)Nc1ccccc1N1CCCCCC1 0.53 nM
O=C(c1ccccc1O)N1N=C(c2ccccc2)CC1(O)C(F)(F)F (stereo unspecified) 0.51 nM
NC(=O)c1sc2nc(N3CCCCC3)c3c(c2c1N)CCCC3 0.08 nM
N#Cc1sc2nc(N3CCCCC3)c3c(c2c1N)CCCC3 0.26 nM
Cc1ccc(S(=O)(=O)n2c3ccc(Cl)cc3c3nc(C)sc32)cc1 0.13 nM
Cc1cccc(C)c1OCc1nnc(SCC(=O)Nc2nccs2)n1-c1ccccc1 0.57 nM
CC(=O)c1ccc2c(c1)c1ccccc1n2CC(C)C 0.19 nM
Cc1cc([N+](=O)[O-])c(C)c(Br)c1C 0.91 nM
O=C(O)c1nc2nc(Cl)c(Cl)nc2[nH]1 0.87 nM
O=C(Nc1ccccc1N1CCCC1)c1cc2ccccc2o1 0.19 nM
O=C(Nc1ccccc1Oc1ccccc1)c1cnccn1 0.75 nM
O=C(Nc1ccccc1N1CCCCC1)c1ccc2nccnc2c1 0.08 nM
O=C(CNCC1CCCCC1)Nc1ccccc1N1CCCCC1 0.57 nM
O=C(Nc1ccccc1N1CCCCC1)c1cccc(F)c1 0.33 nM
O=C(Nc1ccccc1N1CCCCC1)c1cccc([N+](=O)[O-])c1 0.3 nM
O=C(Nc1ccccc1N1CCCCC1)c1ccc(F)cc1 0.41 nM
CC1CCN(c2ccccc2NC(=O)c2ccc(F)cc2)CC1 0.3 nM
CCOC(=O)c1c(N)sc(-c2ccccc2)c1C 0.8 nM
O=C(CO/N=C/c1ccccc1)N1c2ccccc2Oc2ccccc21 0.59 nM
CC1CCN(c2nc3c(c(=O)[nH]c(=O)n3C)n2CC(C)CSc2nnnn2-c2ccccc2)CC1 (stereo unspecified) 0.73 nM
COC(=O)c1cc2occc2n1Cc1cccc(C)c1 0.36 nM
CCc1nc2c(cnn2-c2ccc(Cl)cc2)c(=O)n1-c1ccc(OC)cc1 1.12 nM
COc1ccc(Cl)cc1-n1c(C)ccc1C 0.33 nM
CCCCc1nc(SCCOC)c2c(=O)n(C)c(=O)n(C)c2n1 0.46 nM
CCC(=O)Oc1ccc(C(CC)C(CC)c2ccc(OC(=O)CC)cc2)cc1 (stereo unspecified) 0.53 nM
O=c1c2ccccc2c(=O)n(Cc2ccccc2)n1Cc1ccccc1 0.08 nM
CC(=O)Oc1ccc2ccccc2c1C(NC(=O)Cc1ccccc1)c1ccccc1 (stereo unspecified) 0.32 nM
COc1ccc(CSC2=C(C#N)C(=O)NC3(CCCCC3)S2)cc1 0.76 nM
COc1ccc(C(=O)Nc2ccccc2N2CCCCC2)cc1[N+](=O)[O-] 0.44 nM
O=C(Nc1ccccc1N1CCCCC1)c1ccc(Cl)c([N+](=O)[O-])c1 0.55 nM
Cc1cccc(-n2c(CCc3ccccc3)nnc2SCC(=O)c2ccccc2)c1 0.19 nM
COc1ccccc1C(CC(=O)c1ccccc1)CC(=O)c1ccccc1 0.61 nM
O=c1[nH]c(=S)c2c(n1-c1ccccc1)CCC2 1.62 nM
CCSc1nnc(-c2ccc(Cl)cc2)c2ccccc12 2.31 nM
COc1ccc2c(-c3ccccc3)cc(N3CCOCC3)nc2c1 0.43 nM
Cc1cccc(/C=N/Nc2cc(N3CCOCC3)nc(N3CCOCC3)n2)c1 0.59 nM
COc1ccc(C2=Nn3c(nnc3C3CCCCC3)SC2)cc1OC 0.48 nM
CCOC(=O)C1=C(CC)OC(N)=C(C#N)C1c1ccsc1 (stereo unspecified) 0.52 nM
CCn1c2ccc(Cl)cc2c2nc3ccccc3nc21 0.4 nM
O=c1c2ccccc2nc(/C=C/c2ccccc2)n1CCc1ccccc1 0.1 nM
C=CCOc1c(Br)cc(/C=N/n2c(CC)n[nH]c2=S)cc1Br 0.13 nM
CC(C)c1nc(N2CCN(C(=O)c3ccccc3)CC2)c(C#N)c2c1COC(C)(C)C2 0.35 nM
Cc1nc2ccccn2c1C(=O)CSc1ccc(Cl)cc1Cl 5.69 nM
Cc1cc(C(=O)NCC(c2ccco2)N(C)C)no1 (stereo unspecified) 0.8 nM
O=S(Cc1cc(Sc2ccccc2)nc(-c2ccccc2)n1)c1ccccc1 (stereo unspecified) 0.32 nM
CCOC(=O)c1c(-c2ccc(C)cc2)csc1NC(=O)c1ccc(N2C(=O)CCC2=O)cc1 0.29 nM
CCOC(=O)c1[nH]c2ccc(OC)cc2c1NS(=O)(=O)c1ccc(Cl)s1 0.39 nM
CCOC(=O)CNC(=O)c1ccc2c(c1)OCCO2 0.46 nM
CCOC(=O)c1cc2sc(C)cc2n1C(C)C(=O)OCC (stereo unspecified) 0.35 nM
CCOC(=O)c1oc2ccccc2c1NC(=O)c1cccc(OC)c1OC 0.43 nM
CCOC(=O)c1c(NC(=O)c2ccncc2)sc(C)c1C 0.45 nM
Cc1ccccc1Cn1c(-c2cncs2)nc2ccccc21 0.55 nM
c1ccc(CCc2ccccc2-c2nc(-c3cccnc3)no2)cc1 0.18 nM
CCOC(=O)c1c(NC(=O)CSc2nnc(N)s2)sc(C)c1-c1ccc(C)cc1 0.35 nM
Cc1cccc(N=N/C(=C\O)C(=O)c2ccc(Br)cc2)c1 0.18 nM
Cc1cc(C)c(S(=O)(=O)O)c(C)n1 0.61 nM
COC(=O)c1[nH]c2ccccc2c1NS(=O)(=O)c1ccc(F)c(C)c1 0.41 nM
Cn1c(=O)[nH]c(=O)c2c1nc(CN1CCN(c3ccccc3F)CC1)n2CCCc1ccccc1 0.47 nM
S=c1[nH]nc(-c2ccc(Br)o2)n1Cc1ccccc1 0.8 nM
Cn1c(=O)c(NCCc2ccccc2)c2c3c(cccc31)C(=O)c1ccccc1-2 0.58 nM
Cc1ccc2c3c(cccc13)-c1ccccc1C2=O 0.36 nM
NC(=O)CSc1nnc(-c2cccc(S(=O)(=O)N3CCOCC3)c2)n1C1CCCCCC1 0.63 nM
Cc1noc(C)c1CSc1nc2sc3c(c2c(=O)n1C)CCCC3 0.89 nM
CCCSc1nc(N2CCCC2)c2c(c1C#N)CC(C)(C)OC2 0.26 nM
Cc1cc2ccc(C)c(C)c2nc1SCC#N 0.35 nM
C=CCn1c(CCc2cc(C(C)(C)C)c(O)c(C(C)(C)C)c2)n[nH]c1=S 0.58 nM
OCCCNc1nc(-c2ccc(Cl)cc2)nnc1-c1ccc(Br)cc1 1.44 nM
CC(OC(=O)c1oc2ccccc2c1COc1ccccc1)C(=O)NC(N)=O (stereo unspecified) 0.23 nM
